The results in this text go back to the supplement of paper PMC7261846.

Counter-ions that a name gives are not always drawn. ± gives the uncertainty stated by the source.

The test concerns Candida albicans SNY425 biofilm. Briefly: biofilm OD600 with compound plus antifungal (OD600 (absorbance)); higher = more biofilm remaining.
The mark [1] stands for this setting: assay detail: disruption of 24-h mature biofilm (compound + antifungal for a second 24 h).
[2] abbreviates: assay detail: sustained inhibition (compound + antifungal during 90-min adherence and 24-h growth).

On to `NCCCC[C@H](N[C@@H](CCc1ccccc1)C(=O)O)C(=O)N1CCC[C@H]1C(=O)O` [Lisinopril] + CC[C@H](C)C[C@H](C)CCCCCCCCC(=O)N[C@H]1C[C@@H](O)[C@@H](NCCN)NC(=O)[C@@H]2[C@@H](O)CCN2C(=O)[C@H]([C@H](O)CCN)NC(=O)[C@H]([C@H](O)[C@@H](O)c2ccc(O)cc2)NC(=O)[C@@H]2C[C@@H](O)CN2C(=O)[C@H]([C@@H](C)O)NC1=O [caspofungin] (first compound 12.5 µM), for which the “biofilm OD600” value is, setting by setting: under setting [1], 0.258 ± 0.011; under setting [2], 0.178 ± 0.023.
For `NC(N)=NCCC[C@H](NC(=O)[C@@H]1CCCN1C(=O)[C@H](N)Cc1ccccc1)C(=O)CCl` + CC[C@H](C)C[C@H](C)CCCCCCCCC(=O)N[C@H]1C[C@@H](O)[C@@H](NCCN)NC(=O)[C@@H]2[C@@H](O)CCN2C(=O)[C@H]([C@H](O)CCN)NC(=O)[C@H]([C@H](O)[C@@H](O)c2ccc(O)cc2)NC(=O)[C@@H]2C[C@@H](O)CN2C(=O)[C@H]([C@@H](C)O)NC1=O [caspofungin] (first compound 12.5 µM), in that order: 0.274 ± 0.0098 and 0.189 ± 0.011.
In the same order, the values of `Nc1ccc(CC(CC(=O)O)C(=O)O)cc1` [4-Amino-D, L-benzylsuccinic acid] + C[C@@H]1[C@H](O)[C@@H](C)/C=C/C=C/C=C/C=C/C=C/C=C/C=C/[C@H](O[C@@H]2O[C@H](C)[C@@H](O)[C@H](N)[C@@H]2O)C[C@@H]2O[C@](O)(C[C@@H](O)C[C@@H](O)[C@H](O)CC[C@@H](O)C[C@@H](O)CC(=O)O[C@H]1C)C[C@H](O)[C@H]2C(=O)O [amphotericin B] (first compound 12.5 µM) are 0.293 ± 0.0096 and 0.185 ± 0.0047.
In the same order, the values of `CCC(C)[C@H](NS(=O)(=O)c1cccc2ccccc12)C(=O)N[C@H](C=O)Cc1c[nH]c2ccccc12` (stereo not given in full) + CC[C@H](C)C[C@H](C)CCCCCCCCC(=O)N[C@H]1C[C@@H](O)[C@@H](NCCN)NC(=O)[C@@H]2[C@@H](O)CCN2C(=O)[C@H]([C@H](O)CCN)NC(=O)[C@H]([C@H](O)[C@@H](O)c2ccc(O)cc2)NC(=O)[C@@H]2C[C@@H](O)CN2C(=O)[C@H]([C@@H](C)O)NC1=O [caspofungin] (first compound 12.5 µM) are 0.253 ± 0.01 and 0.18 ± 0.0089.
As to `CC(C)C[C@H](NC(=O)[C@@H](O)[C@H](N)Cc1ccccc1)C(=O)O` [Bestatin·HCl] + CC[C@H](C)C[C@H](C)CCCCCCCCC(=O)N[C@H]1C[C@@H](O)[C@@H](NCCN)NC(=O)[C@@H]2[C@@H](O)CCN2C(=O)[C@H]([C@H](O)CCN)NC(=O)[C@H]([C@H](O)[C@@H](O)c2ccc(O)cc2)NC(=O)[C@@H]2C[C@@H](O)CN2C(=O)[C@H]([C@@H](C)O)NC1=O [caspofungin] (first compound 12.5 µM), the “biofilm OD600” value is 0.283 ± 0.013 under setting [1] and 0.187 ± 0.0098 under setting [2].
For `O=C(O)CNC(=O)C(CS)Cc1ccccc1` (racemic) [DL-Thiorphan] + CC[C@H](C)C[C@H](C)CCCCCCCCC(=O)N[C@H]1C[C@@H](O)[C@@H](NCCN)NC(=O)[C@@H]2[C@@H](O)CCN2C(=O)[C@H]([C@H](O)CCN)NC(=O)[C@H]([C@H](O)[C@@H](O)c2ccc(O)cc2)NC(=O)[C@@H]2C[C@@H](O)CN2C(=O)[C@H]([C@@H](C)O)NC1=O [caspofungin] (first compound 12.5 µM), in that order: 0.262 ± 0.013 and 0.163 ± 0.0098.
In the same order, the values of `CC1CNc2c(cccc2S(=O)(=O)N[C@@H](CCCNC(=N)N)C(=O)N2CC[C@@H](C)C[C@@H]2C(=O)O)C1` (stereo not given in full) [Argatroban] + C[C@@H]1[C@H](O)[C@@H](C)/C=C/C=C/C=C/C=C/C=C/C=C/C=C/[C@H](O[C@@H]2O[C@H](C)[C@@H](O)[C@H](N)[C@@H]2O)C[C@@H]2O[C@](O)(C[C@@H](O)C[C@@H](O)[C@H](O)CC[C@@H](O)C[C@@H](O)CC(=O)O[C@H]1C)C[C@H](O)[C@H]2C(=O)O [amphotericin B] (first compound 12.5 µM) are 0.3 ± 0.018 and 0.191 ± 0.0048.
`CCCC[C@@H](C=O)NC(=O)OC(C)(C)C` + CC[C@H](C)C[C@H](C)CCCCCCCCC(=O)N[C@H]1C[C@@H](O)[C@@H](NCCN)NC(=O)[C@@H]2[C@@H](O)CCN2C(=O)[C@H]([C@H](O)CCN)NC(=O)[C@H]([C@H](O)[C@@H](O)c2ccc(O)cc2)NC(=O)[C@@H]2C[C@@H](O)CN2C(=O)[C@H]([C@@H](C)O)NC1=O [caspofungin] (first compound 12.5 µM): the “biofilm OD600” value by setting is: under setting [1], 0.254 ± 0.0097; under setting [2], 0.167 ± 0.0058.
Turning to `CC(C)CN(C[C@@H](O)[C@H](Cc1ccccc1)NC(=O)O[C@H]1CCOC1)S(=O)(=O)c1ccc(N)cc1` [amprenavir] + CC[C@H](C)C[C@H](C)CCCCCCCCC(=O)N[C@H]1C[C@@H](O)[C@@H](NCCN)NC(=O)[C@@H]2[C@@H](O)CCN2C(=O)[C@H]([C@H](O)CCN)NC(=O)[C@H]([C@H](O)[C@@H](O)c2ccc(O)cc2)NC(=O)[C@@H]2C[C@@H](O)CN2C(=O)[C@H]([C@@H](C)O)NC1=O [caspofungin] (first compound 12.5 µM), the “biofilm OD600” value by setting is: under setting [1], 0.271 ± 0.014; under setting [2], 0.201 ± 0.013.
For `Nc1ccc(CC(CC(=O)O)C(=O)O)cc1` [4-Amino-D, L-benzylsuccinic acid] + OC(Cn1cncn1)(Cn1cncn1)c1ccc(F)cc1F [fluconazole] (first compound 12.5 µM), the “biofilm OD600” value was 0.291 ± 0.009 under setting [1] and 0.12 ± 0.0067 under setting [2].
Regarding `CC(C)(C)NC(=O)[C@@H]1C[C@@H]2CCCC[C@@H]2CN1C[C@@H](O)[C@H](Cc1ccccc1)NC(=O)[C@H](CC(N)=O)NC(=O)c1ccc2ccccc2n1` [saquinavir] + OC(Cn1cncn1)(Cn1cncn1)c1ccc(F)cc1F [fluconazole] (first compound 12.5 µM), the “biofilm OD600” value runs as follows: under setting [1], 0.255 ± 0.0074; under setting [2], 0.112 ± 0.009.
For `O=C(O)CNC(=O)C(CS)Cc1ccccc1` (racemic) [DL-Thiorphan] + OC(Cn1cncn1)(Cn1cncn1)c1ccc(F)cc1F [fluconazole] (first compound 12.5 µM), in that order: 0.262 ± 0.0084 and 0.107 ± 0.0069.
In the same order, the values of `CNC(=O)[C@H](Cc1c[nH]c2ccccc12)NC(=O)[C@@H](CC(=O)NO)CC(C)C` + OC(Cn1cncn1)(Cn1cncn1)c1ccc(F)cc1F [fluconazole] (first compound 12.5 µM) are 0.272 ± 0.014 and 0.158 ± 0.0086.
In the same order, the values of `O=c1oc(Cl)c(Cl)c2ccccc12` [3,4-Dichloroisocoumarin] + OC(Cn1cncn1)(Cn1cncn1)c1ccc(F)cc1F [fluconazole] (first compound 12.5 µM) are 0.237 ± 0.011 and 0.154 ± 0.014.
For the molecule `NCC1CCC(C(=O)N[C@@H](Cc2ccccc2)C(=O)Nc2ccc(CC(=O)O)cc2)CC1` (stereo not given in full) + C[C@@H]1[C@H](O)[C@@H](C)/C=C/C=C/C=C/C=C/C=C/C=C/C=C/[C@H](O[C@@H]2O[C@H](C)[C@@H](O)[C@H](N)[C@@H]2O)C[C@@H]2O[C@](O)(C[C@@H](O)C[C@@H](O)[C@H](O)CC[C@@H](O)C[C@@H](O)CC(=O)O[C@H]1C)C[C@H](O)[C@H]2C(=O)O [amphotericin B] (first compound 12.5 µM), the “biofilm OD600” value runs as follows: under setting [1], 0.271 ± 0.0064; under setting [2], 0.182 ± 0.017.
With `O=C1Nc2ccc([N+](=O)[O-])cc2C1=O` [5-Nitroisatin] + OC(Cn1cncn1)(Cn1cncn1)c1ccc(F)cc1F [fluconazole] (first compound 12.5 µM), the “biofilm OD600” value under setting [1] amounted to 0.249 ± 0.0083 and the “biofilm OD600” value under setting [2] was 0.107 ± 0.011.
With `CCOC(=O)c1ccc(OC(=O)CCCCCNC(=N)N)cc1` [Gabexate mesylate] + C[C@@H]1[C@H](O)[C@@H](C)/C=C/C=C/C=C/C=C/C=C/C=C/C=C/[C@H](O[C@@H]2O[C@H](C)[C@@H](O)[C@H](N)[C@@H]2O)C[C@@H]2O[C@](O)(C[C@@H](O)C[C@@H](O)[C@H](O)CC[C@@H](O)C[C@@H](O)CC(=O)O[C@H]1C)C[C@H](O)[C@H]2C(=O)O [amphotericin B] (first compound 12.5 µM), the “biofilm OD600” value is, setting by setting: under setting [1], 0.281 ± 0.012; under setting [2], 0.201 ± 0.0075.
With `NC(N)=NCCC[C@H](NC(=O)[C@@H]1CCCN1C(=O)[C@H](N)Cc1ccccc1)C(=O)CCl` + C[C@@H]1[C@H](O)[C@@H](C)/C=C/C=C/C=C/C=C/C=C/C=C/C=C/[C@H](O[C@@H]2O[C@H](C)[C@@H](O)[C@H](N)[C@@H]2O)C[C@@H]2O[C@](O)(C[C@@H](O)C[C@@H](O)[C@H](O)CC[C@@H](O)C[C@@H](O)CC(=O)O[C@H]1C)C[C@H](O)[C@H]2C(=O)O [amphotericin B] (first compound 12.5 µM), the “biofilm OD600” value reads like this: under setting [1], 0.291 ± 0.0073; under setting [2], 0.213 ± 0.0082.
For `CCCCCCCCCC(=O)N[C@@H](CCCN=C(N)N)C(=O)N[C@H](C(=O)N[C@@H](CCCCN)C(=O)N[C@@H](CCCN=C(N)N)C(=O)CCl)C(C)C` + CC[C@H](C)C[C@H](C)CCCCCCCCC(=O)N[C@H]1C[C@@H](O)[C@@H](NCCN)NC(=O)[C@@H]2[C@@H](O)CCN2C(=O)[C@H]([C@H](O)CCN)NC(=O)[C@H]([C@H](O)[C@@H](O)c2ccc(O)cc2)NC(=O)[C@@H]2C[C@@H](O)CN2C(=O)[C@H]([C@@H](C)O)NC1=O [caspofungin] (first compound 4 µM), in that order: 0.18 ± 0.013 and 0.141 ± 0.018.
In the same order, the values of `CC(C)(C)NC(=O)[C@@H]1CN(Cc2cccnc2)CCN1C[C@@H](O)C[C@@H](Cc1ccccc1)C(=O)N[C@H]1c2ccccc2C[C@H]1O` [indinavir] + CC[C@H](C)C[C@H](C)CCCCCCCCC(=O)N[C@H]1C[C@@H](O)[C@@H](NCCN)NC(=O)[C@@H]2[C@@H](O)CCN2C(=O)[C@H]([C@H](O)CCN)NC(=O)[C@H]([C@H](O)[C@@H](O)c2ccc(O)cc2)NC(=O)[C@@H]2C[C@@H](O)CN2C(=O)[C@H]([C@@H](C)O)NC1=O [caspofungin] (first compound 12.5 µM) are 0.227 ± 0.0078 and 0.207 ± 0.011.
